Hits are enriched below; roughly 0.36% of the tested compounds scored in any of these assays.
Menin MLL FP TR = qHTS Assay for Inhibitors Targeting the Menin-MLL Interaction in MLL Related Leukemias: Competition With Texas Red Labeled MLL-derived Mutant Peptide | O00255 | Menin + Texas Red MLL mutant peptide, fluorescence polarization | Potency, µM (series often up to 61.6 µM), inactives show at the highest dose FP activity change, negative = inhibition, usual class: inhibitors | 270,000 tested, 0.23% active | AID 1768, 2009; active = well fitted inhibition curve with a large enough effect in the polarisation, with a control signal flat, not every such curve was filed as active; inconclusive = small, poorly fitted or top-dose-only effect, or effect the other way, or a change in a side signal; inactive = no such curve, though single readings can be large or run the other way; the % refers to the polarisation; note: potency is the fitted concentration of half-maximal effect; % of control where 0% means no effect
MLL CXXC-DNA inh = qHTS Fluorescence Polarization Assay for Inhibitors of MLL CXXC domain - DNA interaction; Histone-lysine N-methyltransferase 2A (Homo sapiens), Q03164; MLL-CXXC / FITC-HOXA9 DNA fluorescence polarization; Potency, µM (titrated, usually from 115 µM), inactives show at the top dose activity change, negative = inhibition, actives largely listed as inhibitors; 290,000 tested, 0.037% active; AID 2662, 2010; active = well fitted inhibition curve with a large enough effect in the polarisation, with a control signal flat, not every such curve was filed as active; inconclusive = small, poorly fitted or top-dose-only effect, or effect the other way, or a change in a side signal; inactive = no such curve, though single readings can be large or run the other way; the % refers to the polarisation; note: potency is the fitted concentration of half-maximal effect
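Fluorescence polarization: 7 uM MLL-CXXC (stock) preincubated 5 min with compounds, then 50 nM fluorescein-HOX-A9 DNA (stock) added; 30 min ambient. Buffer 50 mM Tris-HCl pH 7.5, 50 mM NaCl, 1 mM DTT, 0.05% BSA.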
TexasRed fluor = Total Fluorescence Counterscreen for Inhibitors of the Interaction of Thyroid Hormone Receptor and Steroid Receptor Coregulator 2; AID 1479, 2009; Potency, µM (highest dose often 106 µM), for inactives: top-dose fluorescence change, negative = quenching; TRb/SRC2 Texas Red total fluorescence interference; 280,000 tested, 0.29% active; active = well fitted curve in either direction with a large enough effect; inconclusive = small, poorly fitted or top-dose-only effect; note: potency is the fitted concentration of half-maximal effect; % is set by controls: 0 for no effect and ±100 for the full control effect
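Human TRβ ligand-binding domain (0.6 uM) and Texas Red SRC2 peptide (20 nM) in Tris buffer with 1 uM T3 and 5% DMSO were incubated with pinned compound for 5 hr at ambient temperature. Total fluorescence was computed as S + 2P (555/632 nm).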
Menin MLL FP FL = qHTS Assay for Inhibitors Targeting the Menin-MLL Interaction in MLL Related Leukemias: Competition With Fluorescein Labeled MLL-derived Peptide; FP activity change, % at 61.4 µM; Fluorescence polarization, fluorescein-MLL peptide displacement from menin; AID 1766, 2009; 290,000 tested, under 10 active; active = well fitted curve in the direction sought with a large enough effect in the polarisation, not every such curve was filed as active; inconclusive = small, poorly fitted or top-dose-only effect, or effect the other way, or a change in a side signal; inactive = no such curve, though single readings can be large or run the other way; the % refers to the polarisation; note: % of control where 0% means no effect
TRb SRC2 PPI = qHTS for Inhibitors of the Interaction of Thyroid Hormone Receptor and Steroid Receptor Coregulator 2; TRbeta-SRC2 peptide binding, fluorescence polarization; receptor liganded with 1 µM T3; 280,000 tested, 0.065% active; Potency, µM (top dose mostly 106 µM), without a hit: at the highest dose activity change, negative = inhibition, most hits filed as inhibitors; AID 1469, 2008; active = well fitted inhibition curve with a large enough effect; inconclusive = small, poorly fitted or top-dose-only effect, or effect the other way;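 note: potency is the fitted concentration of half-maximal effect; plate controls were bound peptide for no effect and peptide without receptor for full effect; nearly all actives have a fitted effect of over 50% in size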
Target sequence (P10828 whole entry, looked up): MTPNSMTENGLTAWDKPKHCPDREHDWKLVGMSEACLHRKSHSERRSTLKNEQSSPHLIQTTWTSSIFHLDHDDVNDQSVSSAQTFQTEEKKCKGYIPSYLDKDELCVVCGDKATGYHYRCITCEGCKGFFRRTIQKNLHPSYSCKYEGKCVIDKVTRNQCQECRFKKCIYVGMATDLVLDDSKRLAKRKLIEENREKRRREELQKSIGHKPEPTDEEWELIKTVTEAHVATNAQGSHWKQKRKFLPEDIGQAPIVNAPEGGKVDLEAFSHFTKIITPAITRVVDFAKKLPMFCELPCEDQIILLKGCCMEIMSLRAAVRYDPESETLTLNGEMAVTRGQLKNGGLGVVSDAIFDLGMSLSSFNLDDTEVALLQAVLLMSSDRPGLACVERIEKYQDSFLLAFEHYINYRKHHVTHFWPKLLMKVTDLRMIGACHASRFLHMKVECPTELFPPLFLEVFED
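TRb LBD 0.6 uM + Texas Red SRC2 peptide 20 nM, 1 uM T3, Tris buffer w/ 5% DMSO; compound pinned, 5 h RT; FP read ex 555/em 632; normalized to unbound and bound controls.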
Starred values were filed as active, the others as inactive; ? = inconclusive; . = not tested or not shown; [ ] = dose if it differs, or a comment.

SMILES	Menin MLL FP TR	MLL CXXC-DNA inh	TexasRed fluor	Menin MLL FP FL	TRb SRC2 PPI
COc1cccc(CNCCCSc2nnnn2C)c1	.	.	1000µM*[quencher]	.	-21%
CC1CCc2c(sc3nc(-c4cc5ccccc5oc4=O)nc(Cl)c23)C1 (configuration not stated)	.	.	32µM*[quencher]	.	-29%[53 µM]
COc1ccc(OC)c(-c2csc(NC(=O)C3COc4ccccc4O3)n2)c1 (configuration not stated)	-26%	15%	-4%	-4	-1%
Cc1cc2cc(CNC(=O)c3ccc(S(=O)(=O)N4CCOCC4)cc3)ccc2n1C	?	-2%	45µM*[fluorescent]	?	40µM*
COc1cc(/C=N/NS(=O)(=O)c2ccc(C)c([N+](=O)[O-])c2)cc([N+](=O)[O-])c1O	25µM*	8%	.	-8	.
O=C1CC(N(CCc2ccccc2)C(=S)Nc2cc(Cl)ccc2Cl)C(=O)N1c1c(Cl)cccc1Cl (configuration not stated)	10µM*	6%	4%	1	-13%
COc1ccccc1CNc1nc(-c2ccco2)nn1S(=O)(=O)c1ccc2ccccc2c1	.	.	1122µM*[quencher]	.	-6%
O=S(=O)(O)c1ccc(N=Nc2c(O)ccc3cc(S(=O)(=O)O)ccc23)cc1	.	.	?	.	17%[201 µM]
N=c1c2c(-c3ccccc3)c(-c3ccccc3)n(Cc3ccccc3)c2ncn1CCCn1ccnc1	22µM*	83%	-3%	-2	3%
Cc1ccccc1C(=O)Nc1cccc(NC(=O)c2ccc(C(C)(C)C)cc2)c1	.	.	0.16µM*[quencher]	.	-24%[53 µM]
CN(C)c1ccc(C(CNS(=O)(=O)c2ccccc2)N2CCc3ccccc32)cc1 (configuration not stated)	.	.	-1%	.	-4%
CC(=O)/C=C/C1C(C)=CCCC1(C)C (configuration not stated)	.	.	0%[201 µM]	.	-1%[201 µM]
CC[n+]1ccccc1/C=C/c1ccc(N(C)C)cc1	-1%	?	4%	?	6%
COC(=O)c1ccc(NS(=O)(=O)c2ccc3[nH]c4c(c3c2)CCCC4)cc1	.	.	28µM*[quencher]	.	-5%
O=C(CCSCc1cnn(-c2ccccc2)c1-n1cccc1)NCc1ccc(Cl)cc1	.	.	0%	.	-3%
CCCN1C(=O)C2(c3ccccc31)c1c(oc3ccc(F)cc3c1=O)C(=O)N2CCCOC(C)C (configuration not stated)	.	.	3.5µM*[quencher]	.	?
CCn1c(CSc2nnc(-c3ccncc3)n2C)nc2cc(C(=O)O)ccc21	.	-25%	45µM*[fluorescent]	-16	40µM*
CCCCCCN1C=C/C(=C\C=C(C#N)C#N)c2ccccc21	?	29%	45µM*[fluorescent]	?	40µM*
Cc1cc(C)c(S(=O)(=O)NCCn2c(C)cc3ccccc32)c(C)c1	?	8%	-2%	-20	-4%
O=C(COc1ccc(F)cc1)NCC(c1ccc(Cl)cc1)N1CCCCC1 (configuration not stated)	.	.	40µM*[quencher]	.	-26%
COCCOCCOCCOC	.	.	-2%[201 µM]	.	8%[201 µM]
Nc1cc(Cl)c(O)c(Cl)c1	.	.	?	.	-13%[201 µM]
COc1ccc(NC(=O)c2nnn(Cc3nc(-c4cc(OC)c(OC)c(OC)c4)oc3C)c2C)cc1Cl	.	.	0.0089µM*[quencher]	.	-22%[53 µM]
CC1(C)CC(NCCCCCCNC2CC(C)(C)NC(C)(C)C2)CC(C)(C)N1	.	.	1%[201 µM]	.	6%[201 µM]
C(C#CCCCCCCCCC[n+]1ccccc1)#CCCCCCCCCC[n+]1ccccc1	32µM*	15%	.	-7	.
SMILES	Menin MLL FP TR	MLL CXXC-DNA inh	TexasRed fluor	Menin MLL FP FL	TRb SRC2 PPI
CCN(CC)S(=O)(=O)c1nnc(NC(=O)COc2cccc(C)c2)s1	.	.	3.2µM*[quencher]	.	-10%
C/C=C/C/C=C\CCCCCCCCOC(C)=O	.	.	1%[201 µM]	.	-1%[201 µM]
CNC(=O)c1c(NC(=O)Cc2coc3ccc(C)cc23)sc2c1CCCC2	.	.	?	.	-1%
Oc1ccc(NCc2cccc(OCc3ccc(F)cc3)c2)cc1	?	-1%	16%	-3	11µM*
COc1cccc2c1C(=O)c1c(O)c3c(c(O)c1C2=O)C[C@](O)(C(C)=O)C[C@H]3O[C@@H]1C[C@H](N)[C@H](O)[C@H](C)O1	?	.	14µM*[fluorescent]	?	13µM*
O=C1CCCC(O)=C1N=Nc1ccc(C(=O)O)cc1	.	14%	18%	-6	?
CC(=O)OC(C)C	.	.	-1%	.	-2%
Cc1ccc(C(C)(C)C)c(O)c1	.	.	-6%[201 µM]	.	0%[201 µM]
Cc1ccc(/C=N/n2c(=O)c(C(C)(C)C)nn3cnnc23)cc1	-14%	28%	0.079µM*[quencher]	-4	?
COc1ccccc1OCC(=O)OC/C(O)=C(\C#N)c1nc2ccccc2[nH]1	?	10%	2.5µM*[quencher]	?	?
CCN1C(=O)C2(c3ccccc31)c1c(oc3ccccc3c1=O)C(=O)N2CCOC (configuration not stated)	.	.	4%	.	0%
C[C@H](NC(=O)N1CCc2nc(COc3ccccc3)c3c(c2C1)CO[C@@H](C)C3)c1ccccc1	-11%[11.7 µM]	.	-14%[11.2 µM]	3[11.7 µM]	-3%[11.2 µM]
CN(C)CCNC(=O)C1CCN(c2ncnc3c2nc2n3CCCCC2)CC1	.	.	25µM*[quencher]	.	-10%
Cn1cc(S(=O)(=O)N2CCCC2)cc1C(=O)Nc1cccc(C(F)(F)F)c1	.	-2%	.	.	.
O=C(O)C1C2CCC(O2)C1C(=O)Nc1ccc(O)cc1 (configuration not stated)	32µM*	-2%	-6%	.	2%
c1ccc(-c2ccc(-c3ccccc3)cc2)cc1	.	.	1%[201 µM]	.	5%[201 µM]
Cc1ccc(NC(=O)Cc2coc3ccc(C(C)C)cc23)cc1Cl	.	.	0.16µM*[quencher]	.	-28%[53 µM]
CCOc1cccc(C(=O)Nc2ccc(NC(=O)c3cc4ccccc4o3)c(OC)c2)c1	17%	29%	.	5	.
O=C(CSc1ncc(S(=O)(=O)c2ccc(Br)cc2)c(=O)[nH]1)NCc1ccc(Cl)cc1	.	.	11%	.	7%
Cc1ccc(C(=O)[C@@H]2[C@H]3C4COC(O4)C(=O)[C@@H]3[C@H]3C=Cc4ccccc4N32)cc1 (some centres not stated)	?	.	1%	21	-5%
Oc1c(C=C2N=c3ccccc3=N2)sc(=S)n1-c1ccccc1	?	-4%	32µM*[quencher]	?	-14%[53 µM]
Cc1cc(/C=C\c2ccc3cc(N(C)C)ccc3[n+]2C)c(C)n1-c1ccccc1	.	.	14µM*[fluorescent]	?	?
